# From PubChem BioAssay (NCATS)
# “And” between values parts separate entries of the source, which are not always exact repeats. Equal entries are not always repeated. Records with an inconclusive call do not appear. The source made the active and inactive calls. The call rests on the fitted dose curve.
# Biological target: Vitamin D3 receptor (Homo sapiens) (UniProt P11473)
# Experiment: qHTS assay for small molecule antagonists of vitamin D receptor signaling (AID 588541);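 further: receptor activated by calcitriol during compound treatment; on the % scale 0 is the no-effect control and ±100 the full control effect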
# Conditions: HEK293T VDR-UAS-bla, beta-lactamase ratio, antagonist mode; series mostly up to 76.7 µM
# Procedure, shortened: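 Antagonist-mode beta-lactamase reporter assay: HEK293T VDR-UAS-bla cells were exposed to titrated compound alongside 1-alpha,25-dihydroxyvitamin D3 at 3 nM final for 16 h. Values were normalized to the 50 nM agonist control and DMSO basal, with IC50 and efficacy from Hill equation fits.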
# Sequence of Vitamin D3 receptor (Homo sapiens) (P11473 whole entry, looked up): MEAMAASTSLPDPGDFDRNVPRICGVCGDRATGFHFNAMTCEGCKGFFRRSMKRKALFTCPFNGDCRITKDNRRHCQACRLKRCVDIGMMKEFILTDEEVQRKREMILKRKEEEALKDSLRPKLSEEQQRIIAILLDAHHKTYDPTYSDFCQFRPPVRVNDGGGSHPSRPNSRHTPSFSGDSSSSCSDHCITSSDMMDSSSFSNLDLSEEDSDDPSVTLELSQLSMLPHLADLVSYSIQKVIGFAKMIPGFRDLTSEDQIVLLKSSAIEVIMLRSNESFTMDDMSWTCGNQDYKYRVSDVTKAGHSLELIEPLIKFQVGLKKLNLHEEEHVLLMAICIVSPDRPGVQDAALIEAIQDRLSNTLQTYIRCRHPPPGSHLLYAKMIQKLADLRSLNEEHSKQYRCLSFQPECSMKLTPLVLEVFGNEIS
row,SMILES,outcome
1,CC12CCC(CC1=O)C2(C)C (stereo not drawn),inactive
2,O=C(/C=C/c1ccc(O)c(O)c1)O[C@@H](C(=O)O)[C@@H](OC(=O)/C=C/c1ccc(O)c(O)c1)C(=O)O,inactive
3,CCCCCCCCOC(=O)c1cc(O)c(O)c(O)c1,inactive
4,O=C(O)CCCCCCCCC(=O)O,inactive
5,C[Si](C)(C)O[Si](C)(C)O[Si](C)(C)C,inactive

# Biological target: Vitamin D3 receptor (Homo sapiens) (UniProt P11473)
# Experiment: qHTS assay for small molecule agonists of vitamin D receptor signaling (AID 588543);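 further: 0% = DMSO basal and 100% = reference agonist control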
# Conditions: HEK293T VDR-UAS-bla, beta-lactamase ratio, 16 h; series mostly up to 76.8 µM
# Procedure, shortened: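 Agonist-mode beta-lactamase reporter: HEK293T VDR-UAS-bla cells in charcoal-stripped 2% FBS, compound series 16 h 37 C, CCF4 2 h RT. EC50 from Hill fit, scaled against DMSO and 50 nM calcitriol control.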
row,SMILES,outcome
1,CC12CCC(CC1=O)C2(C)C (stereo not drawn),inactive
2,O=C(/C=C/c1ccc(O)c(O)c1)O[C@@H](C(=O)O)[C@@H](OC(=O)/C=C/c1ccc(O)c(O)c1)C(=O)O,inactive
3,CCCCCCCCOC(=O)c1cc(O)c(O)c(O)c1,inactive
4,O=C(O)CCCCCCCCC(=O)O,inactive
5,C[Si](C)(C)O[Si](C)(C)O[Si](C)(C)C,inactive

# System: not listed separately
# Experiment: qHTS assay for small molecule agonists of retinoid X receptor alpha signaling (AID 588544)
# Conditions: HEK293T RXRa-UAS-bla, beta-lactamase reporter, 18 h; 530 nm emission
row,SMILES,max response
1,CC12CCC(CC1=O)C2(C)C (stereo not drawn),0.96% and -15.4%
2,O=C(/C=C/c1ccc(O)c(O)c1)O[C@@H](C(=O)O)[C@@H](OC(=O)/C=C/c1ccc(O)c(O)c1)C(=O)O,-0.499%
3,O=C(O)CCCCCCCCC(=O)O,9.91%
4,C[Si](C)(C)O[Si](C)(C)O[Si](C)(C)C,-9.58%

# Biological target: Retinoic acid receptor RXR-alpha (Homo sapiens) (UniProt P19793)
# Experiment: as above
# Conditions: HEK293T RXRa-UAS-bla, beta-lactamase reporter, 18 h; series mostly up to 76.7 µM
# Sequence of Retinoic acid receptor RXR-alpha (Homo sapiens) (P19793 whole entry, looked up): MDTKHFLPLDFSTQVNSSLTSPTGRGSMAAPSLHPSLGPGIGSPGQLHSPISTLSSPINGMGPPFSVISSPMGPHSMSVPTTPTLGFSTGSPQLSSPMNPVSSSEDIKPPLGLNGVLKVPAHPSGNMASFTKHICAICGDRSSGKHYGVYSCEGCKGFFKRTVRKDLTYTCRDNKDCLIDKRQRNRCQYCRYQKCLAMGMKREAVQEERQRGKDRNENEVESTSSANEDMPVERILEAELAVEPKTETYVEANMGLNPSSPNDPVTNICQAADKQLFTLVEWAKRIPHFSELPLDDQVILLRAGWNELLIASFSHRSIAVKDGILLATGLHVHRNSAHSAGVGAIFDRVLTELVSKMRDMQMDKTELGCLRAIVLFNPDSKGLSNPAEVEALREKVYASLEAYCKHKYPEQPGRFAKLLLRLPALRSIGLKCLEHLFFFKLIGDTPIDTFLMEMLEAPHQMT
row,SMILES,outcome
1,CC12CCC(CC1=O)C2(C)C (stereo not drawn),inactive
2,O=C(/C=C/c1ccc(O)c(O)c1)O[C@@H](C(=O)O)[C@@H](OC(=O)/C=C/c1ccc(O)c(O)c1)C(=O)O,inactive
3,O=C(O)CCCCCCCCC(=O)O,inactive
4,C[Si](C)(C)O[Si](C)(C)O[Si](C)(C)C,inactive

# Biological target: Thyroid hormone receptor beta (Homo sapiens) (UniProt P10828)
# Experiment: qHTS assay for small molecule agonists of thyroid hormone receptor beta signaling (AID 588545);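 further: 0% = DMSO only and 100% = 10 nM T3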
# Conditions: TR-UAS-bla GripTite HEK 293, beta-lactamase ratio, agonist mode, 18 h, percent of T3 response, DMSO as zero; series mostly up to 76.7 µM
# Procedure, shortened: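 Stimulation of a TR-driven beta-lactamase reporter was quantified in GripTite HEK 293 cells. Compound series ran for 18 hrs; curves were normalized to T3 and DMSO controls and fitted to yield EC50.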
# Sequence of Thyroid hormone receptor beta (Homo sapiens) (P10828 whole entry, looked up): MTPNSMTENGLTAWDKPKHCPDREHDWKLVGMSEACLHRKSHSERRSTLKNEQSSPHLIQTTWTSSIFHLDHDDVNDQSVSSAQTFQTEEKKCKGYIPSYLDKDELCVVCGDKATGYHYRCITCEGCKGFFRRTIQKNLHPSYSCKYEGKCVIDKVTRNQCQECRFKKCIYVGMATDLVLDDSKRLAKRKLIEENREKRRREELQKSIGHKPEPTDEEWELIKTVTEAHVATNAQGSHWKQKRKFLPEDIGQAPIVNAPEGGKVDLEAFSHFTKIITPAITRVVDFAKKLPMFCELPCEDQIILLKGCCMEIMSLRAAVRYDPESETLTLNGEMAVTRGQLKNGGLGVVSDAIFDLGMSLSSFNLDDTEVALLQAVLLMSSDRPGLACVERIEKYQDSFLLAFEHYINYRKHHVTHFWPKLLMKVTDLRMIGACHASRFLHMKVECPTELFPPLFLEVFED
row,SMILES,outcome
1,CC12CCC(CC1=O)C2(C)C (stereo not drawn),inactive
2,O=C(/C=C/c1ccc(O)c(O)c1)O[C@@H](C(=O)O)[C@@H](OC(=O)/C=C/c1ccc(O)c(O)c1)C(=O)O,inactive
3,CCCCCCCCOC(=O)c1cc(O)c(O)c(O)c1,inactive
4,O=C(O)CCCCCCCCC(=O)O,inactive
5,O=C(Nc1ccccc1)c1ccccc1O,inactive
6,C[Si](C)(C)O[Si](C)(C)O[Si](C)(C)C,inactive

# System: not listed separately
# Experiment: qHTS assay for small molecule antagonists of retinoid X receptor alpha signaling (AID 588546);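 further: cells stimulated with 9-cis-retinoic acid as agonist; on the % scale 0 is the no-effect control and ±100 the full control effect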
# Conditions: HEK293T RXRa-UAS-bla, beta-lactamase ratio, antagonist mode; measured here: W530 green channel, cytotoxicity proxy
# Procedure, shortened: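 Beta-lactamase reporter inhibition, read as CCF4 fluorescence ratio (ex 405, em 460/530 nm) after 2 h at RT. HEK293T UAS-bla cells, 2500/well, were stimulated with 9-cis-RA at 500 or 100 nM final alongside test compound for 18 h at 37 C.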
row,SMILES,max response
1,CC12CCC(CC1=O)C2(C)C (stereo not drawn),-5.66% and -6.43%
2,O=C(/C=C/c1ccc(O)c(O)c1)O[C@@H](C(=O)O)[C@@H](OC(=O)/C=C/c1ccc(O)c(O)c1)C(=O)O,-0.233%
3,CCCCCCCCOC(=O)c1cc(O)c(O)c(O)c1,-11.7%
4,C[Si](C)(C)O[Si](C)(C)O[Si](C)(C)C,-9.81%
